# According to PubChem BioAssay (NCI):
# This is part of a sample that, as a whole, favours compounds with a hit. Of some 79,000 tested, about 15% had one in any assay. Values without a mark were called inactive. Activity calls are given as the source filed them. Rule as the data show it: active = growth inhibition above about 70%; inactive = the rest.
# Assays:
# [1] = NCI Yeast Anticancer Drug Screen. Data for the rad50 strain (AID 155);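 also: 0% = growth of vehicle-only cultures of the same strain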; conditions: S. cerevisiae rad50 strain growth inhibition, hits give high values
# Summary of the method: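 Inhibition values express reduced yeast growth in compound-treated cultures relative to vehicle-treated controls.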
# [2] = NCI Yeast Anticancer Drug Screen. Data for the mec2-1 strain (AID 157); conditions: S. cerevisiae mec2-1 strain, hits give high values
# Summary of the method: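 Yeast mec2-1 mutant treated with compound. Readout: growth inhibition vs vehicle controls.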
# [3] = NCI Yeast Anticancer Drug Screen. Data for the sgs1 mgt1 strain (AID 161);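 also: 0% = growth of cultures given vehicle only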; conditions: S. cerevisiae sgs1 mgt1 strain, hits give high values
# Summary of the method: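 Test agents were incubated with a DNA-repair-mutant yeast strain. Growth was then read and compared against vehicle-treated controls.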
# [4] = NCI Yeast Anticancer Drug Screen. Data for the cln2 rad14 strain (AID 165);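 also: 0% = growth equal to vehicle treated cultures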; conditions: S. cerevisiae cln2 rad14 strain, hits give high values
# Summary of the method: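 cln2 rad14 yeast strain; compound exposure; growth inhibition read vs vehicle controls.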
# [5] = NCI Yeast Anticancer Drug Screen. Data for the bub3 strain (AID 167); conditions: S. cerevisiae bub3 mutant strain, hits give high values
# Summary of the method: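 Steps: expose the mutant yeast strain to compound; grow alongside vehicle-treated cultures; measure growth; express inhibition against the vehicle cultures.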
# [6] = NCI Yeast Anticancer Drug Screen. Data for the mlh1 rad18 strain (AID 175); conditions: S. cerevisiae mlh1 rad18 strain growth inhibition, hits give high values
# Summary of the method: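 Yeast w/ defined DNA-repair lesions; compound exposure; growth vs vehicle controls → % inhibition.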
# [7] = at 5.0 µM (retest, dose inferred, filed as 0.5)
# [8] = at 50.0 µM (retest, dose inferred, filed as 5.0)
Compound,"growth inhibition [1, 7]","growth inhibition [1, 8]",growth inhibition ([1]; at 50.0 µM),"growth inhibition [2, 7]","growth inhibition [2, 8]",growth inhibition ([2]; at 50.0 µM),"growth inhibition [3, 7]","growth inhibition [3, 8]",growth inhibition ([3]; at 50.0 µM),"growth inhibition [4, 7]","growth inhibition [4, 8]",growth inhibition ([4]; at 50.0 µM),"growth inhibition [5, 7]","growth inhibition [5, 8]",growth inhibition ([5]; at 50.0 µM),"growth inhibition [6, 7]","growth inhibition [6, 8]",growth inhibition ([6]; at 50.0 µM)
CCN(CC)CC(=O)c1cc2ccccc2c2ccccc12,36%,97% (active),99.3% (active),14%,93% (active),92.2% (active),47%,97% (active),99.4% (active),2%,82% (active),31.1%,11%,98% (active),99.1% (active),36%,98% (active),99% (active)
COC12c3c(C)cc(O)c4c(=O)occ(c34)C(=O)C1C13COC(=O)c4c(O)cc(C)c(c41)C(=O)C2C3OC(C)=O (configuration not stated),45%,99% (active),91.4% (active),32%,100% (active),93% (active),69%,99% (active),92.7% (active),63%,100% (active),91.9% (active),71% (active),100% (active),91.1% (active),36%,99% (active),91.9% (active)
CCCCCCCC[N+]12CN3CN(CN(C3)C1)C2,-5%,-21%,1.75%,-2%,-33%,4.1%,-6%,-28%,7.75%,2%,-38%,30.4%,1%,-25%,31.8%,-1%,-26%,16.9%
CC(=O)c1ccc(-[n+]2c(C)cc(-c3ccccc3)cc2C)cc1,-11%,-1%,-15.4%,-1%,-6%,-7.4%,-19%,-8%,-13.6%,3%,-3%,39.6%,-4%,-1%,15.7%,-5%,-6%,21.9%
Oc1c(O)c(Br)c(Br)c(Br)c1Br,97% (active),98% (active),91.2% (active),99% (active),99% (active),93.5% (active),99% (active),99% (active),93.5% (active),98% (active),99% (active),93% (active),98% (active),98% (active),91.8% (active),98% (active),99% (active),91.8% (active)
COC1CC(C)C(OC)C2=CC(=O)C=C(NC(=O)/C(C)=C/C=C\C(C)C(OC(N)=O)/C(C)=C\C(C)C1OC)C2=O (configuration not stated),93% (active),98% (active),91.5% (active),97% (active),99% (active),93% (active),97% (active),99% (active),92.5% (active),89% (active),97% (active),91.2% (active),97% (active),99% (active),91.1% (active),97% (active),98% (active),91.4% (active)
C[N+](C)(C)CC1CCCc2ccccc2C1=O (configuration not stated),22%,90% (active),88% (active),20%,97% (active),85.9% (active),17%,88% (active),91.3% (active),6%,43%,81% (active),32%,99% (active),88.1% (active),30%,98% (active),90.5% (active)
Clc1nc(Cl)nc(Nc2ccccc2Cl)n1,67%,96% (active),99% (active),40%,97% (active),96.7% (active),53%,98% (active),98.9% (active),21%,97% (active),95.8% (active),82% (active),99% (active),98.6% (active),24%,95% (active),97.2% (active)
O=C1CN2CCCCC2CN1 (configuration not stated),-159%,-143%,-13.2%,-43%,-47%,7.9%,-59%,-56%,-2.65%,-58%,-60%,24.9%,-73%,-71%,1.8%,-137%,-114%,5.35%
